Rows were chosen to be rich in hits. Some 19% of all compounds tested hit in one or more screens of this group.
IL1B secr inh – qHTS for Inhibitors of Inflammasome Signaling: IL-1-beta AlphaLISA Primary Screen; AID 743279, 2014; hit rate 4.7% among 360,000; activity change, % at 57.5 µM; THP-1 LPS/ATP IL-1B secretion, AlphaLISA, 16 h; active compounds read low; in the data active = activity change below about -50%; inconclusive = mostly about -30% to -49%
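Secreted IL-1B measured by AlphaLISA bead assay after 16 h compound exposure of THP-1 cells; compounds (final up to 57.5 uM) added 1 h before LPS (250 ng/mL) and ATP (1.25 mM) stimulation; lower signal means less secretion.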
uPA surface inh – qHTS for Inhibitors of Cell Surface uPA Generation | cell surface uPA generation assay, qHTS | Potency, µM (highest dose often 38.3 µM), for the others: at the top dose activity change, negative = inhibition, most hits filed as inhibitors | hit rate 0.31% among 330,000; active = well fitted inhibition curve with a large enough effect; inconclusive = small, poorly fitted or top-dose-only effect; inactive = no such curve, though single readings can be large or run the other way; tested in mouse RAW 264.7 cells; also: potency is read from the fitted curve at half-maximal effect; nearly all actives have a fitted effect of over 55% in size
TDP1 cell noCPT – qHTS for Inhibitors of human tyrosyl-DNA phosphodiesterase 1 (TDP1): qHTS in cells in absence of CPT. AID 686978, 2013. DT40 Tdp1-/- hTDP1 cells, no CPT, ATP luminescence, 48 h. hit rate 15% among 420,000. Potency, µM (series often up to 46.2 µM), without a hit: at the highest dose activity change, negative = growth inhibition, hits mostly inhibitors; also: potency is read from the fitted curve at half-maximal effect; nearly all actives have a fitted effect of over 55% in size
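A cellular qHTS used chicken DT40 cells lacking endogenous Tdp1 but carrying stably transfected human TDP1. Compounds were applied without camptothecin, and cell growth kinetics were judged by ATP-dependent luminescence after ≥48 hr.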
TDP1 cell CPT – qHTS for Inhibitors of human tyrosyl-DNA phosphodiesterase 1 (TDP1): qHTS in cells in presence of CPT; AID 686979, 2013; Potency, µM (series often up to 46.2 µM), for the others: at the highest dose activity change, negative = growth inhibition, usual class: inhibitors; chicken DT40 Tdp1-/-;hTDP1 cells + 20 nM CPT, ATP luminescence, 48 h; hit rate 12% among 420,000; also: potency is read from the fitted curve at half-maximal effect; nearly all actives have a fitted effect of over 55% in size
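Chicken DT40 Tdp1-/- cells stably complemented with human TDP1 were seeded at 400 cells/well in medium containing 20 nM camptothecin, exposed to pin-transferred compounds, and grown at 37 °C for at least 48 hr. Viability was read as ATP luminescence.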
HT1080 IDH1KD tx – qHTS for induction of synthetic lethality in tumor cells producing 2HG: qHTS for the HT-1080-IDH1KD cell line; Potency, µM (series often up to 46.1 µM), for inactives: top-dose activity, negative = toxicity, hits mostly cytotoxic; HT-1080 IDH1 knockdown viability, ATP luminescence, 48 h; hit rate 2% among 360,000; AID 686971, 2013;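 also: potency is read from the fitted curve at half-maximal effect; 0% = DMSO wells and -100% = cell-free medium wells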
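Cytotoxicity counter-line: IDH1KD HT-1080, 48 h, CellTiter-Glo. Curves classed by r2, magnitude and activity.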
HT1080-NT tox – qHTS for induction of synthetic lethality in tumor cells producing 2HG: qHTS for the HT-1080-NT fibrosarcoma cell line; HT-1080-NT fibrosarcoma viability, CellTiter-Glo ATP luminescence, 48 h; Potency, µM (series often up to 46.1 µM), without a hit: at the highest dose activity, negative = less viability, usual class: cytotoxic; AID 686970, 2013; hit rate 1.6% among 360,000;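 also: NT is the 2HG producing partner of a matched IDH1 knockdown line; potency is read from the fitted curve at half-maximal effect; 0% = DMSO-treated cells and -100% = media-only wells without cells; nearly all actives have a fitted effect of over 55% in size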
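750 cells/well, RPMI + 5% FBS; 2 h settle, compound pin-transfer, 48 h at 37 degrees C. CellTiter-Glo 10 min RT, luminescence. Normalized to DMSO and media-only wells.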
* marks the source's active call; other numbers are inactive results; [ ] = dose if it differs, or a comment. Unless noted, calls follow the shape of the dose curve; as a rule, active = well fitted curve in the direction sought with a large enough effect; inconclusive = small, poorly fitted or top-dose-only effect, or another doubt; inactive = no such curve, though single readings can be large; an effect the other way counts as inactive or inconclusive. Unless noted, % is scaled to controls: 0 for no effect and ±100 for the full control effect.

How did O=C1c2ccccc2NC(c2cn[nH]c2-c2ccc(Cl)cc2)N1O (configuration not stated) do in these assays?
IL1B secr inh: 2; uPA surface inh: -12%; TDP1 cell noCPT: 16µM*; TDP1 cell CPT: 16µM*; HT1080 IDH1KD tx: inconclusive; HT1080-NT tox: inconclusive

Results for O=C(C1CCC(CNS(=O)(=O)c2ccc(Br)s2)CC1)N1CCN(c2ccccc2Cl)CC1 (configuration not stated) ?
TDP1 cell noCPT: 8.2µM*; TDP1 cell CPT: 9.2µM*

What do the screens show for `CCOC(=O)C1=C(CN2CCSCC2)NC(=O)NC1c1cccc([N+](=O)[O-])c1` (configuration not stated)?
IL1B secr inh: 14; uPA surface inh: 15%; TDP1 cell noCPT: -3%; TDP1 cell CPT: -16%; HT1080 IDH1KD tx: 15%; HT1080-NT tox: 2%

How did O=C(Cc1ccccc1)Nc1ccccc1N1CCN(c2ccccc2)CC1 do in these assays?
IL1B secr inh: inconclusive; uPA surface inh: -6%; TDP1 cell noCPT: inconclusive; TDP1 cell CPT: inconclusive; HT1080 IDH1KD tx: 0%; HT1080-NT tox: -3%

How did CN(Cc1ccco1)C(=O)c1ccc2c(c1)N(Cc1ccccc1F)C(=O)c1ccccc1S2 do in these assays?
TDP1 cell noCPT: inconclusive; TDP1 cell CPT: 21µM*

Results for COc1ccc(N2CCN(C(CNC(=O)C3CCCCC3)c3ccco3)CC2)cc1 (configuration not stated) ?
IL1B secr inh: -6; uPA surface inh: 13%; TDP1 cell noCPT: inconclusive; TDP1 cell CPT: inconclusive; HT1080 IDH1KD tx: 0%; HT1080-NT tox: -5%

Results for CN1/C(=C/C(=O)c2nc(S(C)(=O)=O)ncc2Cl)C(C)(C)c2ccccc21 ?
IL1B secr inh: -100*; uPA surface inh: -14%; TDP1 cell noCPT: 0.46µM*; TDP1 cell CPT: 0.58µM*; HT1080 IDH1KD tx: 4.6µM*; HT1080-NT tox: inconclusive

Results for CCCNC(=O)C1(S(=O)(=O)c2ccccc2)CC=CC1 ?
IL1B secr inh: 17; uPA surface inh: 3%; TDP1 cell noCPT: -10%; TDP1 cell CPT: -9%; HT1080 IDH1KD tx: 12%; HT1080-NT tox: 10%

Results for Cc1cc2[nH]c3c4ccccc4nc(C)c3c2cc1C ?
IL1B secr inh: -112*; uPA surface inh: 10µM*; TDP1 cell noCPT: 2.6µM*; TDP1 cell CPT: 3.7µM*; HT1080 IDH1KD tx: inconclusive; HT1080-NT tox: 15µM*

How did COC(=O)c1ccc(NC(=O)CSc2nccn2Cc2ccc(Cl)cc2)cc1 do in these assays?
TDP1 cell noCPT: -28%; TDP1 cell CPT: inconclusive

How did COc1ccc2cc(CN(Cc3ccco3)C(=S)NCC3CCCO3)c(=O)[nH]c2c1 (configuration not stated) do in these assays?
IL1B secr inh: 19; uPA surface inh: 0%; TDP1 cell noCPT: inconclusive; TDP1 cell CPT: inconclusive; HT1080 IDH1KD tx: 9%; HT1080-NT tox: 2%

How did O=C(COc1ccccc1Cl)OCc1cc(=O)n2nc(C3CC3)sc2n1 do in these assays?
TDP1 cell noCPT: -14%; TDP1 cell CPT: -23%

Results for Cc1cc(Cl)ccc1OCCCC(=O)N1CCCCC1 ?
IL1B secr inh: -29; uPA surface inh: -3%; TDP1 cell noCPT: inconclusive; TDP1 cell CPT: -24%; HT1080 IDH1KD tx: -14%; HT1080-NT tox: 3%

What do the screens show for `Nc1nn(-c2ccccc2)c2ccc([N+](=O)[O-])cc12`?
IL1B secr inh: inconclusive; uPA surface inh: -8%; TDP1 cell noCPT: inconclusive; TDP1 cell CPT: -26%; HT1080 IDH1KD tx: inconclusive; HT1080-NT tox: inconclusive

Results for CCOc1cc(NC(=O)c2ccco2)c(OCC)cc1NC(=O)c1ccco1 ?
IL1B secr inh: 17; uPA surface inh: 10%; TDP1 cell noCPT: 2.9µM*; TDP1 cell CPT: -20%; HT1080 IDH1KD tx: 20%; HT1080-NT tox: 32%

What do the screens show for `O=S(=O)(c1cccc2ccccc12)N1CCSC1`?
IL1B secr inh: 24; uPA surface inh: 4%; TDP1 cell noCPT: -7%; TDP1 cell CPT: -5%; HT1080 IDH1KD tx: 1%; HT1080-NT tox: -4%

How did O=S(=O)(c1cccs1)N1CCN(c2ncccn2)CC1 do in these assays?
IL1B secr inh: 10; TDP1 cell noCPT: -26%; TDP1 cell CPT: -11%; HT1080 IDH1KD tx: 4%; HT1080-NT tox: 12%

How did CCC[C@H]1CN(c2ccc(Br)cc2)C(=O)[C@@H]1CC(=O)Nc1ccc(OC)cc1 do in these assays?
IL1B secr inh: inconclusive; TDP1 cell noCPT: 16µM*; TDP1 cell CPT: inconclusive; HT1080 IDH1KD tx: -2%; HT1080-NT tox: 0%

How did O=C(CNc1ccc(C(F)(F)F)cc1)Nc1cccc(S(=O)(=O)N2CCCC2)c1 do in these assays?
IL1B secr inh: 26; uPA surface inh: -7%; TDP1 cell noCPT: inconclusive; TDP1 cell CPT: -25%; HT1080 IDH1KD tx: -20%; HT1080-NT tox: -10%

What do the screens show for `Cc1cccc(C(=O)OCC(=O)c2c(N)n(CC(C)C)c(=O)n(C)c2=O)c1[N+](=O)[O-]`?
IL1B secr inh: 18; uPA surface inh: -5%; TDP1 cell noCPT: 18µM*; TDP1 cell CPT: inconclusive; HT1080 IDH1KD tx: -5%; HT1080-NT tox: -9%

What do the screens show for `Cc1ccc(OCCCC(=O)Nc2ccc(N3CCOCC3)cc2)c(C)c1`?
IL1B secr inh: -4; uPA surface inh: 2%; TDP1 cell noCPT: 3%; TDP1 cell CPT: 7%; HT1080 IDH1KD tx: -24%; HT1080-NT tox: inconclusive

How did Cc1ccc(/C=C/c2onc(C)c2S(=O)(=O)N2CCC(C(=O)NCc3ccc(OC(C)C)cc3)CC2)cc1 do in these assays?
TDP1 cell noCPT: -24%; TDP1 cell CPT: inconclusive

How did COc1ccc(CCNC(=O)c2cc(=O)[nH]c3ccc(S(=O)(=O)N4CCCCC4C)cc23)cc1OC (configuration not stated) do in these assays?
TDP1 cell noCPT: -28%; TDP1 cell CPT: -10%

Results for COc1ccccc1CNc1cc(-c2ccccc2Cl)ncn1 ?
TDP1 cell noCPT: 15µM*; TDP1 cell CPT: 16µM*

What do the screens show for `Cc1ccc(NNC(=O)Nc2ccc(Cl)cc2)nn1`?
IL1B secr inh: -12; uPA surface inh: -2%; TDP1 cell noCPT: inconclusive; TDP1 cell CPT: 21µM*; HT1080 IDH1KD tx: 8%; HT1080-NT tox: -1%

How did COc1cccc(N2CCN(c3c4c(nc5ncnn35)CCC4)CC2)c1 do in these assays?
IL1B secr inh: -14; TDP1 cell noCPT: 16µM*; TDP1 cell CPT: inconclusive; HT1080 IDH1KD tx: -22%; HT1080-NT tox: -2%
